Screens deposited in PubChem by National Center for Advancing Translational Sciences (NCATS).
Sm TGR block: qHTS Assay for the Inhibitors of Schistosoma Mansoni Peroxiredoxins; Schistosoma mansoni thioredoxin glutathione reductase (TGR), Q962Y6; purified TGR, DTNB reduction, TNB absorbance 405 nm; Potency, µM (highest dose often 114 µM), without a hit: at the highest dose activity change, negative = inhibition, usual class: inhibitors; 360,000 compounds, 3% hits; active = well fitted inhibition curve with a large enough effect; inconclusive = small, poorly fitted or top-dose-only effect; inactive = no such curve, though single readings can be large or run the other way; note: potency is the fitted concentration of half-maximal effect; % is set by controls: 0 for no effect and ±100 for the full control effect; nearly all actives have a fitted effect of over 60% in size
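First, TGR (20 nM dispensed) and NADPH were mixed with compound. Second, a 15 min room-temperature incubation followed. Third, further NADPH and then DTNB were added to start the reaction. Finally, TNB absorbance was monitored kinetically.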
FMDV antiviral: High Throughput Screening for Foot and Mouth Disease Virus Antivirals; FMDV antiviral cell-based qHTS; Potency, µM (titrated, usually from 57.9 µM), for inactives: at the top dose activity change, negative = inhibition, actives largely listed as inhibitors; 410,000 compounds, 1.2% hits; AID 1159524, 2015; calls by dose curve; tested in HEK293T cells; note: read-out not given here; potency is the fitted concentration of half-maximal effect; % is set by controls: 0 for no effect and ±100 for the full control effect; nearly all actives have a fitted effect of over 45% in size
CHX counter: Cycloheximide Counterscreen for Small Molecule Inhibitors of Shiga Toxin; cell reporter, cycloheximide protein synthesis inhibition counterscreen; max response, %; 300,000 compounds, 12% hits; in the data active = max response mostly above about 13%, no sharp cut-off; inactive = mostly below about 14%; note: read at 38.3 µM for the half of the compounds with a filed dose; 0% is about no effect
Shiga toxin inh: A qHTS for Small Molecule Inhibitors of Shiga Toxin; Vero cells, Shiga toxin protein synthesis inhibition reporter; inhibition, % at 38.7 µM; 290,000 compounds, 9.2% hits; in the data active = inhibition mostly above about 28%, no sharp cut-off; inactive = mostly below about 43%; note: 0% is about no effect
* = called active by the depositor. The list is not random: actives were taken first. Their share in the collection is about 12%.

Screening Cc1cc(NCc2ccccc2Cl)n2cnnc2n1 returned Sm TGR block -1% and FMDV antiviral inconclusive.
`Cc1cccc(N2C(=O)CC(N3CCN(c4ccc(Cl)cc4)CC3)C2=O)c1` (centres undefined) gave Sm TGR block -20%, FMDV antiviral -19% and CHX counter -5.
`Cc1c(Cl)c([N+](=O)[O-])nn1CCCC(=O)NCCc1ccccc1` gave Sm TGR block -7%, FMDV antiviral 53%, CHX counter 31* and Shiga toxin inh 102*.
Screening Nc1ccc(-c2ccc3ccccc3n2)cc1 returned CHX counter 25* and Shiga toxin inh 71*.
Cc1c(Cl)cccc1NC(=S)N(Cc1cccs1)C1CCCC1 was read as Sm TGR block 13%, FMDV antiviral -21%, CHX counter 16* and Shiga toxin inh 13.
`COc1ccc(NC(=O)CSc2nnc(NC(=O)NC3CCCCC3)s2)cc1OC` gave Sm TGR block 7% and FMDV antiviral 38%.
O=[N+]([O-])c1ccc(-c2nc(=S)c3c(o2)CCCC3)cc1 was read as Sm TGR block inconclusive, FMDV antiviral -26%, CHX counter 12* and Shiga toxin inh 16.
For CC(C)c1ccc(/C=C/C(=O)Nc2ccc(CN3CCOCC3)cc2)cc1 the results were Sm TGR block 3%, FMDV antiviral 28µM*, CHX counter 11 and Shiga toxin inh 12.
Screening Cn1c2cc(C=O)sc2c2cnn(Cc3ccccc3F)c(=O)c21 returned CHX counter -6 and Shiga toxin inh -7.
CC(C(=O)N(C)C1CCS(=O)(=O)C1)N1C(=O)/C(=C/c2ccco2)SC1=S (centres undefined) was read as Sm TGR block 25µM*, FMDV antiviral -12%, CHX counter -5 and Shiga toxin inh -5.
For Cc1cccc(NC(=O)CSc2nc3ccc(NC(=O)c4ccco4)cc3s2)c1 the results were Sm TGR block 5% and FMDV antiviral 25µM*.
`CC(=O)N1CCN(c2ccc(NC(=O)c3cccc(Cl)c3)cc2)CC1` gave Sm TGR block -2%, FMDV antiviral 26%, CHX counter 31* and Shiga toxin inh 73*.
Screening Cc1ccc(-n2ncc3c(N4CCN(C)CC4)ncnc32)cc1C returned Sm TGR block 8% and FMDV antiviral -37%.
For CSCCC(NS(=O)(=O)c1ccc2c(c1)oc(=O)n2C)C(=O)NCCc1ccc(C)cc1 (centres undefined) the results were Sm TGR block 3% and FMDV antiviral -21%.
Screening Cc1cccn2c(=O)cc(CSc3nnc(NC(=O)COc4ccccc4)s3)nc12 returned Sm TGR block -2% and FMDV antiviral -12%.
O=C(COc1ccccc1Cl)NCc1ccccc1 was read as Sm TGR block 0%, FMDV antiviral 71%, CHX counter 31* and Shiga toxin inh 54*.
For Cn1nc(/C=C/c2ccccc2)ccc1=O the results were Sm TGR block 57%, FMDV antiviral 45%, CHX counter 28* and Shiga toxin inh 86*.
Screening COc1ccc(Cl)cc1Nc1ncnc2c1nc1n2CCCC1 returned Sm TGR block 1% and FMDV antiviral 0%.
Screening NS(=O)(=O)c1ccc(CCNc2ccccc2[N+](=O)[O-])cc1 returned Sm TGR block 4%, FMDV antiviral 24%, CHX counter 36* and Shiga toxin inh 77*.
Screening c1ccc(-c2csc(N3CCN(c4ccccn4)CC3)n2)cc1 returned Sm TGR block 10%, FMDV antiviral -22%, CHX counter 31* and Shiga toxin inh 78*.
Cc1ccc(Cn2c(C(C)Nc3nc(-c4ccc(Cl)c([N+](=O)[O-])c4)cs3)nc3cc(C(F)(F)F)ccc32)cc1 (centres undefined) was read as FMDV antiviral -23%.
`CCOC(=O)Cn1c(=O)n(C2CCCCC2)c2nc(-c3ccc(CC)cc3)nc(C(N)=O)c21` gave Sm TGR block 0% and FMDV antiviral -13%.
Screening COc1ccc2c(c1)C(=NO)c1cc(OC)ccc1-2 returned Sm TGR block -1%, FMDV antiviral 8%, CHX counter 18* and Shiga toxin inh 22*.
For Nc1c(C(=O)Nc2ccc(S(=O)(=O)N3CCCC3)cc2)sc2nc3ccc(OC(F)(F)F)cc3cc12 the results were Sm TGR block -4%, FMDV antiviral -1%, CHX counter 7 and Shiga toxin inh 3.
For CCOC(=O)N/N=C\c1sccc1C the results were Sm TGR block 1%, FMDV antiviral 10%, CHX counter 8 and Shiga toxin inh 15.
CCCCCSc1nnc2c(n1)OC(c1ccc(C)s1)N(C(C)=O)c1ccccc1-2 (centres undefined) was read as Sm TGR block 0% and FMDV antiviral -18%.
Screening COC(=O)c1c(OCc2cccnc2)cc(=O)n2c1CCN(C(=O)c1c3c(nn1C)CCCC3)CC2 returned FMDV antiviral -17%.
Screening O=C(/C=C/c1ccco1)Nc1ccc2nc3n(c(=O)c2c1)CCCC3 returned Sm TGR block 32µM*, FMDV antiviral 38%, CHX counter 52* and Shiga toxin inh 66*.
Screening Fc1ccc(Nc2ccnc(Nc3ccc(F)cc3)n2)cc1 returned Sm TGR block 3%, FMDV antiviral 13%, CHX counter 72* and Shiga toxin inh active.
For c1csc(-c2ncc3ccccn23)c1 the results were Sm TGR block -20%, FMDV antiviral 10%, CHX counter 40* and Shiga toxin inh 68*.
Cc1ccc(C)c(C(=O)O/N=C(\N)c2ccc(Br)cc2)c1 was read as Sm TGR block 12%, FMDV antiviral -6%, CHX counter 21 and Shiga toxin inh 31.
For O=C(Cn1nnc(-c2cccs2)n1)OC1CCCCC1 the results were Sm TGR block 8%, FMDV antiviral 30%, CHX counter 18* and Shiga toxin inh 17.
CC(C)c1ccc(NC(=O)c2ccc(CN3CC(=O)N4CCCCC4C3=O)cc2)cc1 (centres undefined) was read as Sm TGR block -4% and FMDV antiviral -24%.
Screening O=C(Nc1ccc(Br)cc1F)c1ncoc1-c1ccco1 returned Sm TGR block -15% and FMDV antiviral -22%.
